In the library only some 3.1% were active in any assay of this set; here they are far more common.
TSHR antagonist – Antagonists of the Thyroid Stimulating Hormone Receptor: HTS campaign; TSHR-expressing cells, TSH-stimulated cAMP HTRF, 2 h; active compounds read low; activity change, negative = inhibition, % at 11.5 µM; AID 504810, 2011; hit rate 0.2% among 330,000;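 active = activity change below a set negative limit, meaning inhibition stronger than a set level, cut at about -70% in these data; inconclusive = activity change between two set negative limits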
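Antagonism was scored as loss of TSH-driven cAMP in TSHR cells, stimulated with 4nM TSH (EC80) for 2 hours at 37 deg C and detected by homogeneous HTRF competition immunoassay.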
uPA surface inh – qHTS for Inhibitors of Cell Surface uPA Generation. cell surface uPA generation assay, qHTS. Potency, µM (doses to about 38.3 µM), usual class: inhibitors. hit rate 0.31% among 330,000; active = well fitted inhibition curve with a large enough effect; inconclusive = small, poorly fitted or top-dose-only effect; inactive = no such curve, though single readings can be large or run the other way; tested in mouse RAW 264.7 cells; note: nearly all actives have a fitted effect of over 55% in size
TSG101-PTAP inh – qHTS Assay for Iinhibitors of HIV-1 Budding by Blocking the Interaction of PTAP/TSG101; Fluorescence polarization, FITC-PTAP peptide / Tsg101 binding; 340,000 tested, under 10 active; Tumor susceptibility gene 101 protein (Homo sapiens), Q99816; Potency, µM (doses to about 115 µM), most hits filed as inhibitors; active = well fitted inhibition curve with a large enough effect in the main read-out, with a control signal flat, not every such curve was filed as active; inconclusive = small, poorly fitted or top-dose-only effect, or effect the other way, or a change in a side signal; inactive = no such curve, though single readings can be large or run the other way
Target sequence (Q99816 whole entry, looked up): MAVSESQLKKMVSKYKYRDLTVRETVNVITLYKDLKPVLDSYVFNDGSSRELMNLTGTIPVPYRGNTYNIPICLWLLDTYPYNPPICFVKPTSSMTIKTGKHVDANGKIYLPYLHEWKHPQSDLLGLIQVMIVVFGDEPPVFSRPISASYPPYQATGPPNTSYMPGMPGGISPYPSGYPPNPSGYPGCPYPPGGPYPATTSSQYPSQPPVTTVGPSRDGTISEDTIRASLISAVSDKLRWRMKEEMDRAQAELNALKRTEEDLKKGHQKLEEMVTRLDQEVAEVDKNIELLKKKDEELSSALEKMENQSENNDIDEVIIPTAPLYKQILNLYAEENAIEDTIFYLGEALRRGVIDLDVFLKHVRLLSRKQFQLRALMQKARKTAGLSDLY
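FP read-out: FITC-PTAP peptide, 50 nM final, binding Tsg101 binding domain, 10 uM final; 20 min, r.t.; 10 mM HEPES pH 7.5, 0.15 M NaCl, 0.01% Tween 20, 3 mM EDTA, 0.1 mM TCEP.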
PLK1 PBD block – qHTS for Inhibitors of PLK1-PDB (polo-like kinase 1 - polo-box domain): Primary Screen | hit rate 2.8% among 360,000 | Serine/threonine-protein kinase PLK1 (Homo sapiens), P53350 | Potency, µM, usual class: inhibitors | Plk1 PBD binding of FITC phosphopeptide, fluorescence polarization; note: series mostly up to about 57 µM; nearly all actives have a fitted effect of over 65% in size
VDR inh – Inhibitors of the vitamin D receptor (VDR): qHTS | Potency, µM, actives largely listed as inhibitors | Vitamin D3 receptor (Homo sapiens), P11473 | hit rate 0.93% among 400,000 | VDR-SRC2-3 peptide fluorescence polarization, 2 h | AID 504847, 2011
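Two reagent solutions held at 4 deg C in the dark were dispensed, compounds pinned at 23 nl, and the mixture incubated 2 h at room temperature. Read-out: fluorescence polarization of VDR–SRC2-3 peptide binding.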
Numbers stand for hits; i = inactive; ? = inconclusive; nt = no result shown. Unless noted, calls come from the whole dose curve; as a rule, active = well fitted curve in the direction sought with a large enough effect; inconclusive = small, poorly fitted or top-dose-only effect, or another doubt; inactive = no such curve, though single readings can be large; an effect the other way counts as inactive or inconclusive.

SMILES	TSHR antagonist	uPA surface inh	TSG101-PTAP inh	PLK1 PBD block	VDR inh
CCC(C)C(=O)OC1C2CC3=C4CC(=O)OC(c5ccoc5)[C@]4(C)CCC3[C@@](C)(C2=O)C(CC(=O)OC)C1(C)C (some centres undefined)	nt	nt	nt	nt	40µM
CCOc1ccc(N2C(=O)/C(=C/c3ccco3)C(=O)NC2=S)cc1	i	i	i	1.3µM	79µM
CCOc1ccc(N2C(=O)/C(=C\c3cccs3)C(=O)NC2=S)cc1	i	i	i	2.7µM	i
CCCCCCCCOC(=O)c1ccccc1C(=O)OCCCCCCCC	nt	nt	nt	nt	i
COC(=O)C[C@@](O)(CCC(C)(C)O)C(=O)O[C@@H]1C(OC)=C[C@]23CCCN2CCc2cc4c(cc2[C@@H]13)OCO4	nt	nt	nt	nt	i
O=[N+]([O-])NC1=NCCN1Cc1ccc(Cl)nc1	i	1.1µM	i	27µM	?
N#CSCC(=O)N1c2ccccc2CCc2ccccc21	i	i	i	11µM	?
C=CC[C@@H](CC(=O)N(CCO)Cc1ccccc1)C(=O)NC[C@H](OC(=O)[C@@H](CC=C)CC(=O)OC(C)(C)C)c1ccccc1	i	?	i	i	i
O=C1CC(O)(CF)CCO1 (centres undefined)	nt	nt	nt	nt	i
O=c1[nH]c(=S)[nH]c(O)c1N=Nc1cc(S(=O)(=O)Nc2ccc(Cl)cc2)ccc1Cl	i	i	i	30µM	i
CCOP(=S)(OCC)N1CCOCCOCCN(P(=S)(OCC)OCC)CCOCCOCC1	i	i	i	i	i
Cc1ccc(S(=O)(=O)Oc2ccccc2C=C2C(=O)NC(=O)NC2=O)cc1	nt	nt	nt	4.7µM	nt
Brc1nc(-c2ccccc2)nc(-c2ccccc2)c1Br	nt	i	i	i	?
CCN1C[C@]2(COC)CC[C@H](OC)[C@@]34C5C[C@@H]6[C@@H](OC)C[C@@]7(OCO[C@@]7([C@@H](O)C23)[C@@H]14)C5[C@H]6OC (some centres undefined)	nt	nt	nt	nt	i
COc1ccc(N2C(=O)NC(=O)/C(=C/c3ccc4c(c3)Cc3ccccc3-4)C2=O)cc1	i	nt	nt	nt	nt
CN(C)C(=O)Nc1ccc(-n2nc(C(C)(C)C)oc2=O)c(Cl)c1	nt	nt	nt	nt	i
NCCCC[C@H](NC(=O)[C@H](Cc1ccccc1)NC(=O)[C@H](CCCN=C(N)N)NC(=O)[C@@H](N)Cc1ccc(O)cc1)C(N)=O	nt	nt	nt	nt	i
COCCNC(=O)Cn1cc(C(=O)c2ccccc2F)c2ccccc21	i	i	i	30µM	?
CC(C)(Cl)[N+](=O)[O-]	i	i	i	i	i
COc1ccc(/C=C2\C(=O)NC(=O)N(CCC3=CCCCC3)C2=O)c(OC)c1	i	i	i	1.7µM	?
CCN(CC)C(=O)c1ccc(NC(=O)Cn2nc(C)c3ccccc3c2=O)cc1	i	i	i	i	i
CN1CC(C(=O)c2ccc(Cl)cc2)C(c2ccc(Cl)cc2Cl)C1 (centres undefined)	i	i	i	i	i
O=C(c1cn(Cc2ccccc2)c2ccccc12)C1CC1	i	i	i	27µM	?
COc1ccc(-n2c(O)c(/C=C3\C=Nc4ccc(Br)cc43)c(=O)[nH]c2=O)cc1	i	i	i	1.1µM	?
Cn1cc(C=C2C(=O)NC(=O)NC2=O)c2ccccc21	i	i	i	24µM	i
SMILES	TSHR antagonist	uPA surface inh	TSG101-PTAP inh	PLK1 PBD block	VDR inh
NCCCP(=O)(O)CC1CCCCC1	nt	nt	nt	nt	i
COc1ccc(N=Nc2c(O)[nH]c(=S)[nH]c2=O)cc1	i	i	i	i	i
CC1=C(O)C(=O)C=C2C1=CC=C1C2(C)CCC2(C)C3CC(C)(C(=O)O)CCC3(C)CCC12C (centres undefined)	nt	i	i	2.1µM	28µM
Cc1[nH]n(-c2ccccc2)c(=O)c1C(C[N+](=O)[O-])c1ccccc1Cl (centres undefined)	i	i	i	15µM	i
O=C1NC(=O)C(=CCc2ccccc2)C(=O)N1	nt	i	i	i	?
Cc1noc(C)c1C(=O)N1CCC2(CCCN(CC(C)C)C2)CC1	nt	nt	nt	nt	i
COc1ccc(N2C(=O)/C(=C/c3ccc(OC)c(OC)c3)C(=O)NC2=S)cc1	i	i	i	7.5µM	?
Cc1noc(C(=O)Nc2sc3c(c2C#N)CCC3)c1Cl	i	i	i	24µM	i
CCOC(=O)[C@]12Cc3cc(OC)ccc3[C@H]1N(C1CCCCC1)C(=O)c1ccccc12	nt	nt	nt	3µM	nt
CCOC(=O)c1sc(/N=C/c2c(O)n(-c3cccc(C)c3)c(=O)[nH]c2=O)c(C#N)c1C	i	i	i	19µM	?
O=c1[nH]c(=O)n(CC2CCCO2)c(O)c1/C=C1\C=Nc2ccccc21 (centres undefined)	i	i	i	27µM	i
O=P(Nc1cccc(Cl)c1)(Oc1ccccc1)Oc1ccccc1	i	i	i	i	i
Cc1[nH]n(-c2ccccc2)c(=O)c1C(c1ccc([N+](=O)[O-])cc1)c1c(C)[nH]n(-c2ccccc2)c1=O	i	?	i	7.5µM	?
CCN1C[C@]2(C)CC[C@H](OC)[C@@]34[C@H]1C1(OCO[C@@]15C[C@H](OC)C1C[C@]3(O)C5[C@H]1OC)[C@@H](O)[C@H]24	nt	nt	nt	nt	i
CCN1C(=O)C(=Cc2cc(C)n(C3CC3)c2C)C(=O)N(CC)C1=S	i	i	?	i	i
O=c1[nH]c(=O)n(-c2ccc(F)cc2)c(O)c1/C=C1\C=Nc2ccccc21	i	i	i	i	i
O=C(NCc1ccccc1)Oc1cccc(Cl)c1	i	i	i	8.4µM	i
O=[N+]([O-])c1ccc(N=Nc2c(Cl)cc(O)cc2Cl)cc1	-91	?	i	?	i
COc1ccc(OC(=O)N(C)C[C@@H]2OCc3ccccc3-c3c(n(C)c4ccccc34)C(=O)N([C@H](C)CO)C[C@@H]2C)cc1	nt	nt	nt	i	nt
CCOC(=S)SSC(=S)OCC	nt	nt	nt	nt	50µM
COC(=O)[C@@]1(O)C[C@@H]2O[C@@]1(C)n1c3ccccc3c3c4c(c5c6ccccc6n2c5c31)C(=O)NC4	nt	nt	nt	nt	i
CCOC(=O)[C@]12Cc3cc(C)ccc3[C@H]1N(C)C(=O)c1ccccc12	nt	nt	nt	i	nt
O=C1NC(=O)C(=Cc2ccccc2Oc2ccc(F)cc2)C(=O)N1	i	i	i	12µM	50µM
CCCCn1c(NS(=O)(=O)c2ccccc2)c(C(=O)OCC)c2nc3ccccc3nc21	i	i	i	?	45µM
CN(C(=O)COc1nc2ccccc2s1)c1ccccc1	nt	nt	nt	nt	i

Screens (PubChem BioAssay)
